This is part of a sample that, as a whole, favours compounds with a hit. Of some 83,000 tested, about 20% had one in any assay.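 Percent growth is the endpoint: 0 to 100 indicates growth inhibition (40 means 60% inhibition), 0 means no net growth, and negative values indicate cell death.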 Activity calls are given as the source filed them.

This assay relates to OVCAR-5 ovarian. The assay can be described thus: NCI-60 one-dose screen, 48 h (100 = growth as untreated, 0 = no growth, -100 = all killed). Particulars: 10 µM. The protocol:
Growth inhibition of the OVCAR-5 human tumor cell line is measured as a screen for anti-cancer activity. Cells are grown in 96 well plates and exposed to the test compound for 48 hours. Compounds are tested at a single concentration, which is 10^-5 M for most compounds. The reported endpoint is percent growth (GI% or GIPRCNT), where numbers from 0 - 100% represent growth inhibition, and numbers from -100% - 0 represent cell death. For example, a value of 40 represents 60% growth inhibition. A value of 0 means no net growth occurred over the course of the experiment. A value of -40 indicates 40% of cells at the beginning of the experiment died by the end of the experiment. A value of -100 means all cells are dead at the end of the experiment.
NCI-60 Human Tumor Cell Lines Screen was performed using the standard one-dose NCI protocol, which is described in more detail at https://dtp.cancer.gov/discovery_development/nci-60/default.htm.
Compounds with GIPRCNT values below 10 were considered active. Activity score was based on GIPRCNT using the following formula: […]
Score is 0 for GIPRCNT values of 100 or above, 50 for GIPRCNT values of 0, and 100 for GIPRCNT values of -100.
With `CC(=O)c1ccc(NC(=O)NCn2c(=O)[nH]c3ccccc3c2=O)cc1`, the growth was 107% (inactive).

As to `CC1(C)CC[C@]23CC[C@]4(C)[C@H](CC[C@@H]5[C@@]6(C)CC[C@H](N)C(C)(C)[C@@H]6CC[C@]54C)[C@H]2[C@H]1OC3=O`, the growth was -99.9% (active).

`OCCNc1oc(-c2ccccc2)nc1[P+](c1ccccc1)(c1ccccc1)c1ccccc1`: the growth was 31.2% (inactive).

As to `COc1ccc(-c2cc(C(=O)N=Nc3c(O)[nH]c4ccccc34)c3ccccc3n2)cc1`, the growth was 18.2% (inactive).

As to `Cc1ccc(-c2cc(-c3cc4ccccc4nc3Cl)[nH]c(=S)n2)cc1`, the growth was 87% (inactive).

For the compound `O=C(c1ccc(-n2c(=O)[nH]c3ccccc3c2=O)cc1)N1CCOCC1`, the growth is 102% (inactive).

For the compound `COc1cc(/C=C/C(=O)c2cc(OC)c(OC)c(OC)c2)ccc1Oc1nc(Nc2ccc(F)cc2)nc(N(C)C)n1`, the growth was -44.7% (active).

As to `CCCn1c(=O)c2[nH]c(-c3ccc(OCc4nc5ccc(C#N)cc5[nH]4)cc3)nc2n(CCC)c1=O`, the growth was 113% (inactive).

As for `C#Cc1ccc(S(=O)(=O)Nc2cccc(-c3csc(NC(C)=O)n3)c2)cc1`, the growth was 101% (inactive).

For `COc1ccc(CN2[C@@H](C(=O)NCc3ccc(C(=O)NO)cc3)Cc3c([nH]c4ccccc34)[C@@H]2C)cc1`, the growth is 4.29% (active).

`O=C(c1ccc(Cl)cc1)C1[C@H](c2ccc(Br)cc2)[C@@H](c2ccccc2)NC12C(=O)Nc1ccccc12` (stereo not given in full): the growth is -25.8% (active).

As to `COc1ccc2nc(Nc3cccc(NC(=O)c4ccc(CN5CCN(C)CC5)c(C(F)(F)F)c4)c3)ccc2c1`, the growth was -75% (active).

For the compound `CCCSc1nc(NC2CC2)c(C#N)c(-c2ccc(OC)cc2)n1`, the growth was 105% (inactive).

On to `C=CC(=O)Nc1nc(-c2cccc(NS(=O)(=O)c3cccc4c(N(C)C)cccc34)c2)cs1`, for which the growth was -61.6% (active).

In the case of `COc1ccc([C@H]2C(C(=O)c3ccc(Cl)cc3)C3(N[C@@H]2c2ccccc2)C(=O)Nc2ccc(Cl)cc23)cc1` (stereo not given in full), the growth was -23.4% (active).

`Cc1noc2c(Cc3ccc([N+](=O)[O-])cc3)nn(CC(=O)N/N=C/c3ccc(Cl)cc3)c(=O)c12`: the growth is 73.7% (inactive).

As to `N#Cc1ccc(-c2nn(-c3ccc(C(=O)O)cc3)cc2CNc2ccc(Cl)cc2)cc1`, the growth is 111% (inactive).

Turning to `O=C(O)CCCCCCCCCCN1C(=O)/C(=C/c2cnc(-c3ccccc3)s2)SC1=S`, the growth is 109% (inactive).

`NS(=O)(=O)c1ccc(NC(=O)CSc2ccc(-c3ccc(Cl)cc3)nn2)c(Br)c1`: the growth was 73.3% (inactive).

`O=c1[nH]c2ccccc2cc1CSc1ccc(Nc2nccc(-c3ccc(Cl)cc3)n2)cc1`: the growth was -19.5% (active).

As to `Cc1ccc(CNC(=O)Cc2ccc3c(c2)CN(C2CCC(=O)NC2=O)C3=O)cc1` (stereo not given), the growth was 29.5% (inactive).

With `Brc1ccc(/C=C/c2n(Cc3ccc4ccccc4c3)c3ccccc3[n+]2Cc2ccc3ccccc3c2)cc1`, the growth is -91.1% (active).

In the case of `COc1ccc(NC(=O)CSc2nnc(-c3ccc4nc(-c5ccc(Cl)cc5)[nH]c4c3)o2)cc1`, the growth was 79.9% (inactive).

As for `CCOC(=O)CNC(=O)CN(Cc1ccccc1)C(=O)[C@@]1(C)CCC[C@]2(C)[C@H]3C[C@H]4C(C(C)C)=C[C@]3(CC[C@H]21)[C@@H]1C(=O)OC(=O)[C@@H]14`, the growth is 105% (inactive).

Take `O=C(NO)c1ccc(CNC(=O)[C@H]2Cc3c([nH]c4ccccc34)[C@H](c3ccccc3)N2)cc1`: the growth is 15.3% (inactive).

As to `C=C1CCC2C3(C)COC(c4cc(F)cc(F)c4)OC3CCC2(C)C1C/C=C1/C(=O)OCC1O` (stereo not given), the growth was -21.3% (active).

For the compound `CC(=O)OC[C@@]1(C)C2CC[C@]3(C)C(CC=C4C5CC(C)(C)CC[C@]5(C(=O)Nc5ccccc5)CC[C@]43C)[C@@]2(C)C[C@@H](OC(C)=O)[C@@H]1OC(C)=O` (stereo not given in full), the growth was 81.4% (inactive).

Turning to `CN(C)CCNC(=O)OCCCCOc1cc(O)c2c(=O)cc(-c3ccccc3)oc2c1`, the growth was -4.32% (active).

With `COc1cc2c(cc1OC)CN(CCCCOc1cc(O)c3c(=O)cc(-c4ccccc4)oc3c1)CC2`, the growth is 114% (inactive).

Regarding `COc1ccc(-c2cc(C(=O)N=Nc3c(O)[nH]c4ccc(Br)cc34)c3ccccc3n2)cc1`, the growth was 51.3% (inactive).

For `N#Cc1c(NC(=O)c2ccc(C(F)(F)F)c(Cl)c2)sc2c1CCC(=O)C2`, the growth is -8.2% (active).

As to `CSc1nc(-c2cccc(C)c2)c2cc(-c3ccccc3)n(C)c2n1`, the growth was 49.6% (inactive).

In the case of `C=CCn1c(SCC(=O)Nc2ccc(C(=O)/C=C/c3ccccc3)cc2)nnc1-c1c[nH]c2ccccc12`, the growth was 102% (inactive).

Regarding `Cc1ccc(C(C)C)cc1NC(=O)c1ccccc1O`, the growth is 96.2% (inactive).

For the compound `COc1cc(/C=C/C(=O)c2ccc(S(=O)(=O)NCCNc3nc(Nc4ccc(F)cc4)nc(N(C)C)n3)cc2)cc(OC)c1OC`, the growth is -23.4% (active).

For the compound `Cc1noc2c(Cc3ccc([N+](=O)[O-])cc3)nn(CC(=O)N/N=C/c3ccc(Br)cc3)c(=O)c12`, the growth was 96.9% (inactive).

Consider `C=C(C)[C@@H]1CC[C@]2(C)[C@H](CC=C3[C@@H]4CC(C)(C)CC[C@]4(C(=O)N4CCOCC4)CC[C@]32C)[C@@]1(C)CCCN`, for which the growth is -98.9% (active).

`CCCS(=O)(=O)c1oc(-c2ccc(F)cc2)nc1S(=O)(=O)c1ccc(F)cc1`: the growth was -68.3% (active).

Turning to `Cc1ccc(-c2ccc(SCC(=O)Nc3ccc(Cl)c(C(F)(F)F)c3)nn2)cc1`, the growth is 39.1% (inactive).

For `COc1ccc(N(C)c2cc(C#N)nc3ccccc23)cc1/C=C/C(=O)NO`, the growth was -46.2% (active).
